Compounds with a hit are over-represented: about 7% of the library has one in this group of screens.
DRD3 antagonist: D3 dopamine receptor (human) antagonism | D3R cells, DiscoveRx beta-arrestin luminescence, antagonist mode; active compounds read low | max response, negative = inhibition, % | 2.5% of 360,000 active | AID 652054; in the data active = max response below about -50%; inconclusive = no clear call, values can overlap the other calls; note: % is set by controls: 0 for no effect and ±100 for the full control effect
Target sequence (P35462 whole entry, looked up): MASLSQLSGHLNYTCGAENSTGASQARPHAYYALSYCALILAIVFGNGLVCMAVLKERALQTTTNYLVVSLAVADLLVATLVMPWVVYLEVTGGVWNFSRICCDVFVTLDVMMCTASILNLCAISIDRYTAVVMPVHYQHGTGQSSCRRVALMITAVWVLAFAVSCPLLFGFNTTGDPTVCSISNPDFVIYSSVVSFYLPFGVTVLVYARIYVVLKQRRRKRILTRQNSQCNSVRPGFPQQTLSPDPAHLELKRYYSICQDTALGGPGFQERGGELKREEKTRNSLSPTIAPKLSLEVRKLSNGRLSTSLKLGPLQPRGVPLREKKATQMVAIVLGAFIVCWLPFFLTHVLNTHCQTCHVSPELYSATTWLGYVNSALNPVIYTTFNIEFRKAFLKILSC
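Cells plated overnight at 1500 cells/well, then exposed to library compounds with dopamine controls for 90 minutes at 37 degrees C. DiscoveRx reagent added for 30–60 minutes at room temperature; luminescence read, quantitative HTS format.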
ATXN2 expr inh: reduces ATXN2 reporter expression in HEK-293 cells; HEK-293 ATXN2-luciferase reporter, luminescence, 24 h; Potency, µM (doses to about 57 µM), for inactives: top-dose activity change, negative = inhibition, hits mostly inhibitors; 0.72% of 360,000 active; AID 1745845; note: potency is the fitted concentration of half-maximal effect; % is set by controls: 0 for no effect and ±100 for the full control effect; nearly all actives have a fitted effect of over 55% in size
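qHTS (up to 57 uM final) was run with 24 h compound exposure of reporter cells at 37 °C. Each well was multiplexed: SteadyGlo luminescence measured ATXN2-luciferase expression after a fluorogenic Gly-Phe-AFC viability readout (25 uM final).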
IL-1B inflam inh: blocks inflammasome-driven IL-1 beta release; THP-1 LPS/ATP IL-1B secretion, AlphaLISA, 16 h; active compounds read low; activity change, % at 57.5 µM; 4.7% of 360,000 active; in the data active = activity change below about -50%; inconclusive = mostly about -30% to -49%; note: % is set by controls: 0 for no effect and ±100 for the full control effect
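THP-1 cells pretreated 1 hr with compounds (up to 57.5 uM final), then stimulated with LPS (250 ng/mL final) plus ATP (1.25 mM final); secreted IL-1B measured by AlphaLISA after 16 hr, decreased signal indicating inhibition.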
ATXN viability: cell viability loss in ATXN counter-screen. AID 651635. S2 cells (HEK-293 line with an ATXN2-luciferase reporter) viability, CellTiter-Fluor protease fluorescence, 24 h. Potency, µM (top dose mostly 56.7 µM), actives largely listed as cytotoxic. 0.49% of 400,000 active; note: potency is the fitted concentration of half-maximal effect; nearly all actives have a fitted effect of over 40% in size
Integrin act MD: integrin-mediated muscular dystrophy alleviation activation; alpha7betagal myoblasts, beta-gal FDG fluorescence, 48 h; Potency, µM (highest dose often 38.3 µM), for inactives: at the highest dose activation, most hits filed as activators; 0.064% of 350,000 active; AID 624291;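 note: potency is the fitted concentration of half-maximal effect; 100% = response of the positive control SU9516; nearly all actives have a fitted effect of over 60% in size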
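alpha7betagal+/- myoblasts (passage 13, 250/well) treated 48 h at 37C with compounds at 1:260 dilution of DMSO stock. Lysed, then beta-galactosidase activity read as FDG fluorescence (ex 480/em 540) after 30 min, with pre-read for autofluorescence.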
D3 ag: agonists of human D3 dopamine receptor | D3R DiscoveRx beta-arrestin cells, luminescence, 90 min | max activation, % | 0.58% of 410,000 active | AID 652048; in the data active = max activation above about 30%; note: 0% is about no effect
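Agonist-mode cell screen: cells plated at 1500/well and incubated overnight at 37 °C, then exposed to library compounds for 90 min at 37 °C. Detection reagent was added for 30–60 min at room temperature, and luminescence was read.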
* marks the source's active call; other numbers are inactive results; i = inactive; ? = inconclusive; . = not tested or not shown; [ ] = dose if it differs, or a comment. Unless noted, calls come from the whole dose curve; as a rule, active = well fitted curve in the direction sought with a large enough effect; inconclusive = small, poorly fitted or top-dose-only effect, or another doubt; inactive = no such curve, though single readings can be large; an effect the other way counts as inactive or inconclusive.

SMILES	DRD3 antagonist	ATXN2 expr inh	IL-1B inflam inh	ATXN viability	Integrin act MD	D3 ag
O=C(Nc1ccc(C(=O)N2CCCC2)cc1)c1ccccc1F	-8.4	-13.5%	5.0	i	-1.3%	-20.8
O=C1CC(=C(c2ccccc2)c2ccccc2)C(=O)N1CCCN1CCN(c2cccc(Cl)c2)CC1	?	-4.3%	-19.7	i	19.4%	-13.8
CN(C(=O)c1cccc(NC(=O)Cc2cccc(NC(=O)C3CCCN(C(=O)C4CC4)C3)c2)c1)C1CC1 (centres undefined)	-3.2	6.5%	15.0	i	13.1%	1.1
CCOC(=O)c1c(C)oc2nc(C)nc(NCc3ccccc3OC)c12	.	-1.9%	.	i	.	11.6
COc1ccccc1Cn1c(=S)[nH]c2cc(C(=O)NCCN(C)C)ccc2c1=O	-11.4	0.0%	-56.0*	i	-39.8%	-17.2
COc1ccc(CC(=O)Nc2nc(C(C)(C)C)cs2)cc1	0.4	-8.7%	-108.0*	i	-34.7%	0.7
COc1ccc(N(C)C(=O)CCS(=O)(=O)c2cccc3nonc23)cc1	0.7	1.9%	-4.4	?	-14.6%	12.4
CCOc1cc(/C=C/C(=O)c2ccc(C)cc2)ccc1OCC(=O)N(C)C	-13.0	?	-105.4*	?	-14.9%	-39.2
Cc1ccc(C)c(CSc2cn(CC(=O)N3CCCCCC3)c3ccccc23)c1	.	.	.	.	.	-6.5
Cc1cccc(CNC(=O)CCc2nnc(C3CCCCC3)o2)c1	-8.7	9.5%	27.3	i	14.1%	4.1
CCOc1ccc(-c2n[nH]c(C)c2-c2ccccc2OC)c(O)c1	23.7	-28.1%	-54.6*	i	-42.4%	1.1
COc1cc2ccccc2cc1C(=O)N(CCN(C)C)c1nc2ccc(C)cc2s1	-8.5	-26.6%	-20.7	i	?	-18.0
CC1CCCCN1c1ncnc(N)c1[N+](=O)[O-] (centres undefined)	3.0	?	-78.3*	i	4.47µM*	3.6
CC(C)CN(C(=O)COC(=O)c1cccnc1Cl)c1c(N)n(Cc2ccccc2)c(=O)[nH]c1=O	36.0	-5.8%	?	i	-1.0%	2.3
CCc1nc(Nc2ccc(OC)c(OC)c2)c2nnn(Cc3ccccc3Cl)c2n1	46.5	-32.2%	-64.8*	i	-13.3%	4.9
COc1ccc2c(c1)[nH]c1c(=O)n(/N=C/C3C(C)C=C(C)CC3C)c(=O)[nH]c12 (centres undefined)	-24.2	?	5.8	i	-28.3%	1.6
CN(Cc1ccco1)C(=O)CN1C(=O)NC(c2ccccc2)(c2ccccc2)C1=O	-4.4	3.6%	-5.9	i	0.0%	-8.1
COc1ccc(C(=O)Nn2c(SCC(=O)N3CCC(C)CC3)nc3ccccc3c2=O)cc1	3.8	?	-52.9*	i	1.4%	7.8
Cc1cc(=O)oc2cc(OCC(=O)OCC(=O)N(C)C3CCS(=O)(=O)C3)ccc12 (centres undefined)	7.6	-2.5%	2.6	i	7.9%	2.7
CCCN1C(=O)c2ccccc2NC1c1ccc(Br)cc1 (centres undefined)	?	-15.5%	-51.4*	i	18.8%	-10.2
COc1ccccc1NC(=O)Nc1ccc(Cc2ccncc2)cc1	-0.1	7.0%	-87.0*	i	3.7%	9.4
COc1ccc(C[C@@H]2CN3C(=NC[C@@H]3C)N2C[C@H](C)NC(=O)c2ccc(C)c(Br)c2)cc1	-21.9	-18.0%	-17.0	?	-38.3%	-31.8
O=c1[nH]sc2ccccc12	?	?	-107.4*	i	-65.8%	0.4
CC(C)c1ccc(OCC(O)CN2CCN(c3ccccc3)CC2)cc1 (centres undefined)	?	-17.9%	-73.8*	?	-50.6%	44.9*
Cc1ccc2c(=O)[nH]c(Cc3ccccc3C(=O)O)nc2c1	109.6	.	-7.0	i	-17.4%	39.9*
SMILES	DRD3 antagonist	ATXN2 expr inh	IL-1B inflam inh	ATXN viability	Integrin act MD	D3 ag
Cc1nn(CCCC(=O)Nc2cc(Oc3ccccc3)cc([N+](=O)[O-])c2)c(C)c1[N+](=O)[O-]	-13.4	-23.6%	-50.2*	i	-21.9%	-4.4
COc1ccc(OC)c(CN2CCN(Cc3cccc4ccccc34)CC2)c1	-54.5*	.	-28.9	?	11.2%	-0.6
CCOc1cc(C(=O)N/N=C/c2ccsc2)cc(OCC)c1OCC	?	-7.5%	44.0	i	-10.4%	-17.7
O=C(/C=C/c1cn(-c2ccccc2)nc1-c1cccnc1)N1CCCC1	135.5	-8.8%	-12.0	?	-22.9%	16.1
Cc1ccc(S(=O)(=O)n2c(N)nc3ccccc32)cc1	24.5	1.4%	11.4	i	-5.2%	3.7
CCOCCCNCc1ccc(OC)cc1	-16.4	2.7%	-15.6	i	1.2%	-1.6
CCCCn1c2c(c(=N)c3c1CCC3)CCC2	17.9	?	-2.5	i	-58.0%	-5.0
Nc1nc(-c2ccccc2)c(N=Nc2cccc3ccccc23)s1	?	-36.5%	-25.6	?	-32.0%	-9.0
O=C(CCNC(=O)Cn1ccc2ccccc2c1=O)NCCN1CCc2ccccc2C1	-52.0*	3.5%	35.1	i	-14.7%	-15.7
CCc1nc2c(OCc3ccc(C(F)(F)F)cc3)cccn2c1N(C)C(=O)c1ccc(C)cc1	-65.8*	?	-76.0*	?	.	-14.3
Cn1c(C(=O)NCCN2CCCCCC2)cc2c(=O)n(C)c3ccccc3c21	-1.5	1.1%	-30.0	i	8.6%	-9.9
CCN1/C(=C\c2ccc3cc(C)ccc3[n+]2CC)Sc2cc(C)c(C)cc21	0.5	?	-59.5*	?	0.0%	4.6
Cc1cc(C)n(-c2ccc(NC(=O)C3CCCCN3C(=O)c3ccoc3)cc2)n1 (centres undefined)	0.0	4.6%	i	i	?	-10.0
CCCCCCCCNS(=O)(=O)CCNCc1ccco1	-4.7	-3.2%	6.5	i	-18.5%	37.2*
C/C(=N\NC(N)=S)c1ccc(Cl)s1	-29.5	-11.2%	-78.5*	i	-26.2%	-5.7
O=C1C=CC(=O)N1c1cccc(-c2ccccc2)c1	?	7.5%	-65.0*	?	-37.7%	-25.6
CN(CC(=O)Nc1ccc(F)cc1[N+](=O)[O-])Cc1ccccc1	14.2	-20.6%	-10.7	i	4.6%	-2.4
Cc1ccc(S(=O)(=O)ON2C(=O)c3ccccc3C2=O)c(C)c1	-29.5	?	-78.1*	?	9.4%	9.8

High-throughput results: PubChem BioAssay, National Center for Advancing Translational Sciences (NCATS)
